An excerpt weighted towards active compounds, which were near 1.1% of everything screened.
rTrxR1 inhibitor = inhibitors of rat thioredoxin reductase 1; O89049; recombinant rTrxR1, NADPH fluorescence consumption, selenite substrate; Potency, µM (titrated, usually from 114 µM), inactives show top-dose activity change, negative = inhibition, most hits filed as inhibitors; 390,000 compounds, 1% hits; also: potency is read from the fitted curve at half-maximal effect; % is scaled to controls: 0 for no effect and ±100 for the full control effect; nearly all actives have a fitted effect of over 65% in size
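Rat TrxR1 (90 nM in the dispensed reagent) was pre-reduced with 400 uM NADPH for 5 min at room temperature, then incubated with compound for 15 min. After 400 uM selenite was added, NADPH fluorescence (Ex 340/Em 450 nm) was followed for 8 min.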
TrxR1 substrate = substrates of rat thioredoxin reductase 1. O89049. purified TrxR1 substrate turnover, NADPH consumption readout. Potency, µM (top dose mostly 114 µM), for inactives: at the highest dose activity change, negative = substrate turnover. 390,000 compounds, 0.01% hits; also: potency is read from the fitted curve at half-maximal effect; % is scaled to controls: 0 for no effect and ±100 for the full control effect; nearly all actives have a fitted effect of over 50% in size
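Rat TrxR1, dispensed at 90 nM, was prereduced with 400 uM NADPH (final) for 5 min at ~22 deg C, then incubated with compound 15 min before 400 uM selenite. A first-read NADPH fluorescence drop versus no-compound background flagged substrates.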
Eya2 phos inh = blocks the phosphatase activity of human Eya2 | O00167 | recombinant Eya2, OMFP fluorescence dephosphorylation (OMFP is methylfluorescein phosphate) | Potency, µM (top dose mostly 76.9 µM), for the others: at the top dose activity, negative = inhibition, most hits filed as inhibitors | 330,000 compounds, 0.006% hits | AID 488837; also: potency is read from the fitted curve at half-maximal effect; % is scaled to controls: 0 for no effect and ±100 for the full control effect
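Eya2 protein (added as 0.2 uM solution) was preincubated with compound for 10 min at ambient temperature in 50 mM HEPES pH 7.5, 50 mM NaCl, 5 uM MgCl2, 0.05% BSA, 1 mM DTT. OMFP (added at 50 uM) then reacted 10 min; fluorescence read at 485/525 nm.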
mIDH1 inhibitor = inhibitors of human mutant IDH1 R132H; Potency, µM (series often up to 76.6 µM), without a hit: at the top dose activity change, negative = inhibition, most hits filed as inhibitors; AID 602179; IDH1-R132H enzyme, NADPH consumption, diaphorase/resazurin fluorescence; O75874; 390,000 compounds, 0.093% hits; also: potency is read from the fitted curve at half-maximal effect; % is scaled to controls: 0 for no effect and ±100 for the full control effect; nearly all actives have a fitted effect of over 65% in size
Target sequence (O75874 whole entry R132H, stated change not applied): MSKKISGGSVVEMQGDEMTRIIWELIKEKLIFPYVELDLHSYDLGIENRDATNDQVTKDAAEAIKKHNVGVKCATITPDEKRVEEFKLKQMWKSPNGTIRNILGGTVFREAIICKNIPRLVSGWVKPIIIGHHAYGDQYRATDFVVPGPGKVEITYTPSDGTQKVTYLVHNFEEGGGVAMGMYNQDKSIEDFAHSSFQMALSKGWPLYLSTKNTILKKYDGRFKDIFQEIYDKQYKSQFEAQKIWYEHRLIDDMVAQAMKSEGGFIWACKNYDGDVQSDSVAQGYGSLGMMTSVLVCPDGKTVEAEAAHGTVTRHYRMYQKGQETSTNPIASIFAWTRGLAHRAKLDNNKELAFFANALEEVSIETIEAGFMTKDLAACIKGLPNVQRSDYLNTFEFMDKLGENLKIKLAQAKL
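IDH1-R132H (0.5 ug/mL dispensed) in pH 7.5 Tris buffer was preincubated 30 min with compound, then given a substrate mix of 0.016 mM NADPH and 2 mM alpha-KG for 80 min at room temperature; remaining NADPH was read by diaphorase/resazurin fluorescence.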
RGS4 inh = human RGS4 inhibition; Transcreener GDP fluorescence polarization, RGS4-accelerated GTP hydrolysis; AID 504845; Potency, µM (titrated, usually from 114 µM), for inactives: top-dose activity change, negative = inhibition, actives largely listed as inhibitors; P49798; 390,000 compounds, 0.039% hits; also: potency is read from the fitted curve at half-maximal effect; % is scaled to controls: 0 for no effect and ±100 for the full control effect; nearly all actives have a fitted effect of over 75% in size
Target sequence (P49798 whole entry, looked up): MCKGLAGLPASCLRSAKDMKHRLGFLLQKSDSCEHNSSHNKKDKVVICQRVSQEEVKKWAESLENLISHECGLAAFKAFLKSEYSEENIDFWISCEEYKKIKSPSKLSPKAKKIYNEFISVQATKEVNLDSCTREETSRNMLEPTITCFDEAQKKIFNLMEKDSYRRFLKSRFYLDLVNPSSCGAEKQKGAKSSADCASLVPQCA
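MLSMR compounds (23 nl, pin-transferred) preincubated 10 min at room temperature with a 500nM (2x) first reagent, then RGS4 at 900nM (2x) plus Transcreener GDP mix added; fluorescence polarization (620/688 nm) read before and after 90 min at 30 °C.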
IDH1 autofl = counter-screen for mutant IDH1 inhibitors: fluorescence interference | Resorufin detection reagent fluorescence interference, cell-free | 750 tested, under 10 active | shares compounds with mIDH1 inhibitor | inhibition of signal, % at 51.2 µM;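 also: 0% = wells with normal resorufin and full inhibition = wells lacking resorufin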
IDH1 WT = selectivity of mutant IDH1 inhibitors: human wild-type IDH1; shares compounds with mIDH1 inhibitor; Potency, µM (titrated, usually from 115 µM), for inactives: top-dose activity change, negative = inhibition, actives largely listed as inhibitors; 750 compounds, 9% hits; WT IDH1 enzyme, NADPH diaphorase/resazurin fluorescence;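 also: potency is read from the fitted curve at half-maximal effect; 0% = full WT IDH1 enzyme control and full inhibition = no enzyme wells; nearly all actives have a fitted effect of over 55% in size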
Target sequence (O75874 whole entry, looked up): as the sequence (O75874 whole entry R132H, stated change not applied) above, with H132R counted along it
mIDH1 confirm = confirmation of human mutant IDH1 inhibitors; shares compounds with mIDH1 inhibitor; IDH1 R132H enzyme, NADPH diaphorase/resazurin fluorescence; Potency, µM (top dose mostly 76.6 µM), inactives show top-dose activity change, negative = inhibition, usual class: inhibitors; 750 compounds, 83% hits; also: potency is read from the fitted curve at half-maximal effect; nearly all actives have a fitted effect of over 50% in size
* = called active by the depositor; [ ] = dose if it differs, or a comment. Calls follow the shape of the dose curve; as a rule, active = well fitted curve in the direction sought with a large enough effect; inconclusive = small, poorly fitted or top-dose-only effect, or another doubt; inactive = no such curve, though single readings can be large; an effect the other way counts as inactive or inconclusive.

For Cc1ccc(OCC(=O)N(C)CC(=O)N(CC(C)C)c2c(N)n(CC(C)C)c(=O)[nH]c2=O)c(C)c1 the results were rTrxR1 inhibitor 10.8%, TrxR1 substrate 4.9%, Eya2 phos inh -15.9%, mIDH1 inhibitor 1.2% and RGS4 inh 1.9%.
COc1ccc(N(C)C(=O)c2ccc3c(Cl)c4c(nc3c2)CCCC4)c(OC)c1 was read as rTrxR1 inhibitor inconclusive, TrxR1 substrate -14.3%, Eya2 phos inh -4.4%, mIDH1 inhibitor inconclusive, RGS4 inh -37.4%[56.9 µM], IDH1 autofl -6.5, IDH1 WT -0.1% and mIDH1 confirm 39.8µM*.
c1ccc(C2=Nn3c(nnc3-c3cc(-c4ccccc4)n[nH]3)SC2)cc1 was read as rTrxR1 inhibitor 2.6%[57.1 µM], TrxR1 substrate 4.2%[57.1 µM], Eya2 phos inh 9.3%, mIDH1 inhibitor inconclusive, RGS4 inh -8.7%, IDH1 autofl -13.3, IDH1 WT inconclusive and mIDH1 confirm 20µM*.
`CCCOc1ccc(C(=O)Nc2cc(S(=O)(=O)N3CCOCC3)ccc2N2CCOCC2)cc1` gave rTrxR1 inhibitor 24.5%, TrxR1 substrate -3.8%, Eya2 phos inh -0.8%, mIDH1 inhibitor 6.2% and RGS4 inh -128.8%.
Screening COc1cc(C2c3c(-c4cc(C)ccc4O)n[nH]c3C(=O)N2CCCO)ccc1OCCC(C)C (stereo unspecified) returned rTrxR1 inhibitor 3.8%, TrxR1 substrate -8.7%, mIDH1 inhibitor 39.8µM*, RGS4 inh -24.3%, IDH1 autofl -0.7, IDH1 WT -11.3% and mIDH1 confirm 25.1µM*.
For CCCCCCC(=O)N(O)C1CC(=O)N(Cc2ccccc2)C1=O (stereo unspecified) the results were rTrxR1 inhibitor 4.9%, TrxR1 substrate -3.2%, Eya2 phos inh -2.3%, mIDH1 inhibitor 7.4% and RGS4 inh -31.8%.
Screening COc1ccc(C2C(C#N)=C(N)N(c3sc4c(c3C#N)CCCC4)C3=C2C(=O)CC(C)(C)C3)cc1OC (stereo unspecified) returned rTrxR1 inhibitor -8.0%, TrxR1 substrate -2.3%, Eya2 phos inh -16.2%, mIDH1 inhibitor inconclusive, RGS4 inh -22.7%, IDH1 autofl 3.4, IDH1 WT -4.2% and mIDH1 confirm -24.7%.
For C=C(C)Cc1c(C)c(C#N)c2nc3ccccc3n2c1N1CCCCC1 the results were rTrxR1 inhibitor -7.4%, TrxR1 substrate 4.9%, Eya2 phos inh 15.4%, mIDH1 inhibitor inconclusive, RGS4 inh 8.4%, IDH1 autofl -1.8, IDH1 WT -0.9% and mIDH1 confirm 14.1µM*.
`Cc1cccc(N(C(=O)c2snc(C(N)=O)c2N)C(C(=O)NC2CCCC2)c2ccc(C)o2)c1` (stereo unspecified) gave rTrxR1 inhibitor -0.3%, TrxR1 substrate 14.4%, Eya2 phos inh 14.2%, mIDH1 inhibitor inconclusive, RGS4 inh 10.7%, IDH1 autofl 0.9, IDH1 WT 7.5% and mIDH1 confirm 25.1µM*.
For CCOC(=O)C1CCN(C(c2cccnc2)c2c(NC(=O)c3ccco3)sc(C)c2C)CC1 (stereo unspecified) the results were rTrxR1 inhibitor inconclusive, TrxR1 substrate 7.6%, Eya2 phos inh -17.3%, mIDH1 inhibitor inconclusive, RGS4 inh -34.9%, IDH1 autofl 0.8, IDH1 WT -2.9% and mIDH1 confirm 28.2µM*.
For COc1ccccc1C1CC(c2ccc(Br)cc2)=NN1C(=O)c1cccnc1 (stereo unspecified) the results were rTrxR1 inhibitor 14.9%, TrxR1 substrate -0.9%, Eya2 phos inh -6.4%, mIDH1 inhibitor 46.5µM*, RGS4 inh -5.0%, IDH1 autofl 0.3, IDH1 WT -4.9% and mIDH1 confirm 22.4µM*.
For COc1ccc(Oc2cc(F)nc(N)n2)cc1 the results were rTrxR1 inhibitor 18.1%, TrxR1 substrate 8.0%[57.1 µM], Eya2 phos inh 8.4%, mIDH1 inhibitor -0.8% and RGS4 inh 21.6%.
Screening O=c1c2ccccc2nc2n1CCC2 returned rTrxR1 inhibitor -4.3%, TrxR1 substrate -4.5%, Eya2 phos inh -21.8%, mIDH1 inhibitor 16.5µM*, RGS4 inh 11.0%, IDH1 autofl -0.5, IDH1 WT inconclusive and mIDH1 confirm 2.6%.
CC[C@@H](CCC=C(C)C)C(=O)N(Cc1ccccc1)c1ccccc1 was read as rTrxR1 inhibitor 11.2%, TrxR1 substrate -0.2%, Eya2 phos inh -17.4%, mIDH1 inhibitor inconclusive, RGS4 inh -20.2%, IDH1 autofl -0.2, IDH1 WT inconclusive and mIDH1 confirm 15.8µM*.
O=C1NC(=O)/C(=C/c2ccco2)N1 was read as rTrxR1 inhibitor -23.3%, TrxR1 substrate -20.2%, Eya2 phos inh -7.9% and RGS4 inh -25.2%.
CN(C)CCCN(C(=O)c1ccco1)c1nc2cc3c(cc2s1)OCO3 was read as rTrxR1 inhibitor -3.4%, TrxR1 substrate -6.4%, Eya2 phos inh -3.5%, mIDH1 inhibitor -8.0% and RGS4 inh 20.0%.
Cc1ccc(-n2c3c(cc(C(=O)NCC(=O)c4ccccc4)c2=O)C(=O)CCC3)cc1 was read as rTrxR1 inhibitor -14.0%, TrxR1 substrate -10.5%, Eya2 phos inh 5.2%, mIDH1 inhibitor 0.4% and RGS4 inh -8.5%.
`O=S(=O)(Nc1ccc(S(=O)(=O)Nc2nccs2)cc1)c1ccc(Br)cc1` gave rTrxR1 inhibitor 28.8%, TrxR1 substrate -0.6%, Eya2 phos inh -9.1%, mIDH1 inhibitor inconclusive, RGS4 inh -10.1%, IDH1 autofl 1.9, IDH1 WT 7.9% and mIDH1 confirm 39.8µM*.
Screening CCc1ccc(-n2c(=O)c3c(C)c(C(=O)N(C)C)sc3n(Cc3cccc(C)c3)c2=O)cc1 returned rTrxR1 inhibitor 35.8%[57.1 µM], TrxR1 substrate 14.0%[57.1 µM], mIDH1 inhibitor inconclusive, RGS4 inh 1.0%, IDH1 autofl -3.3, IDH1 WT -9.7% and mIDH1 confirm 31.6µM*.
For CCOC(=O)N1CCC(Nc2cccc(SC)c2)CC1 the results were rTrxR1 inhibitor 11.8%, TrxR1 substrate -3.3%, Eya2 phos inh -2.2%, mIDH1 inhibitor 5.5% and RGS4 inh -0.5%.
For Cc1ccc(Cl)cc1NC(=O)CCCn1c(=O)c2cccn2c2cccnc21 the results were rTrxR1 inhibitor -8.6%, TrxR1 substrate -7.7%, mIDH1 inhibitor -6.8% and RGS4 inh 18.0%.
